In all, about 5,500 compounds went through this assay and about 2,000 (36%) were called active. About 18% were inconclusive and are not listed. Cut-off read from the data, not from the text of the source: active = normalized growth mostly below about 0.91 (no sharp cut-off); inconclusive = no clear call, values can overlap the other calls; inactive = mostly above about 0.92. This is one part of the list.
Assay: chemical genetic growth profiling, strain panel (AID 1159580);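 note: tested at 20 µM; growth read once vehicle control cultures reached saturation at 30 °C; 1 = growth at the plate median or of vehicle wells; lower values mean less growth of the strain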
Conditions: growth OD

Measured: normalized growth

Clc1ccc(COC(Cn2ccnc2)c2ccc(Cl)cc2Cl)cc1 (stereo unspecified)
active: S. cerevisiae deletion strains, locus YJR066W, strain TOR1, stronger effect = lower value 0.00125 | S. cerevisiae deletion strains, locus YJR075W, strain HOC1, stronger effect = lower value 0.0611 | S. cerevisiae deletion strains, locus YKL009W, strain mrt4, stronger effect = lower value 0.0921 | S. cerevisiae deletion strains, locus YKL068W, stronger effect = lower value 0.0732 | S. cerevisiae deletion strains, locus YKL085W, strain MDH1 (second series), stronger effect = lower value 0.0674 | S. cerevisiae deletion strains, locus YKL085W, strain MDH1, stronger effect = lower value 0.0674 | S. cerevisiae deletion strains, locus YKL160W, strain elf1, stronger effect = lower value 0.0682 | S. cerevisiae deletion strains, locus YKL190W, strain CNB1, stronger effect = lower value 0.0459 | S. cerevisiae deletion strains, locus YKR001C, strain vps1, stronger effect = lower value 0.0628 | S. cerevisiae deletion strains, locus YKR026C, strain gcn3, stronger effect = lower value 0.0617 | S. cerevisiae deletion strains, locus YKR091W, strain srl3, stronger effect = lower value 0.0578 | S. cerevisiae deletion strains, locus YLL001W, strain dnm1, stronger effect = lower value 0.0616 | S. cerevisiae deletion strains, locus YLL026W, stronger effect = lower value 0.0557 | S. cerevisiae deletion strains, locus YLL041C, strain sdh2, stronger effect = lower value 0.0556 | S. cerevisiae deletion strains, locus YLR027C, strain aat2, stronger effect = lower value 0.0535 | S. cerevisiae deletion strains, locus YLR039C, strain RIC1, stronger effect = lower value 0.0808 | S. cerevisiae deletion strains, locus YLR058C, strain SHM2, stronger effect = lower value 0.0475 | S. cerevisiae deletion strains, locus YLR102C, strain apc9, stronger effect = lower value 0.0627 | S. cerevisiae deletion strains, locus YLR113W, strain HOG1, stronger effect = lower value 0.128 | S. cerevisiae deletion strains, locus YLR221C, strain rsa3, stronger effect = lower value 0.0566 | S. cerevisiae deletion strains, locus YLR258W, strain gsy2, stronger effect = lower value 0.0569 | S. cerevisiae deletion strains, locus YLR262C, strain YPT6 (second series), stronger effect = lower value 0.0789 | S. cerevisiae deletion strains, locus YLR262C, strain YPT6, stronger effect = lower value 0.112 | S. cerevisiae deletion strains, locus YLR268W, strain sec22, stronger effect = lower value 0.0635 | S. cerevisiae deletion strains, locus YLR320W, strain mms22, stronger effect = lower value 0.139 | S. cerevisiae deletion strains, locus YLR330W, strain CHS5, stronger effect = lower value 0.0517 | S. cerevisiae deletion strains, locus YLR342W, strain FKS1 (second series), stronger effect = lower value 0.0624 | S. cerevisiae deletion strains, locus YLR342W, strain FKS1, stronger effect = lower value 0.0696 | S. cerevisiae deletion strains, locus YLR357W, strain rsc2, stronger effect = lower value 0.121 | S. cerevisiae deletion strains, locus YLR370C, strain arc18, stronger effect = lower value 0.0609 | S. cerevisiae deletion strains, locus YLR371W, strain rom2, stronger effect = lower value 0.0612 | S. cerevisiae deletion strains, locus YLR384C, strain iki3, stronger effect = lower value 0.0595 | S. cerevisiae deletion strains, locus YLR418C, strain cdc73, stronger effect = lower value 0.089 | S. cerevisiae deletion strains, locus YML016C, strain PPZ1, stronger effect = lower value 0.046 | S. cerevisiae deletion strains, locus YML032C, strain rad52, stronger effect = lower value 0.0629 | S. cerevisiae deletion strains, locus YML120C, strain ndi1, stronger effect = lower value 0.0559 | S. cerevisiae deletion strains, locus YML124C, strain tub3, stronger effect = lower value 0.06 | S. cerevisiae deletion strains, locus YMR058W, strain fet3, stronger effect = lower value 0.0614 | S. cerevisiae deletion strains, locus YMR078C, strain ctf18, stronger effect = lower value 0.0711 | S. cerevisiae deletion strains, locus YMR125W, strain sto1, stronger effect = lower value 0.0771 | S. cerevisiae deletion strains, locus YMR129W, stronger effect = lower value 0.0559 | S. cerevisiae deletion strains, locus YMR205C, strain PFK2, stronger effect = lower value 0.0917 | S. cerevisiae deletion strains, locus YMR223W, strain ubp8, stronger effect = lower value 0.0593 | S. cerevisiae deletion strains, locus YMR231W, strain pep5, stronger effect = lower value 0.125 | S. cerevisiae deletion strains, locus YMR263W, strain SAP30, stronger effect = lower value 0.055 | S. cerevisiae deletion strains, locus YMR307W, strain GAS1, stronger effect = lower value 0.123 | S. cerevisiae deletion strains, locus YNL067W, strain RPL9B, stronger effect = lower value 0.0483 | S. cerevisiae deletion strains, locus YNL071W, strain lat1, stronger effect = lower value 0.0586 | S. cerevisiae deletion strains, locus YNL128W, strain TEP1, stronger effect = lower value 0.0622 | S. cerevisiae deletion strains, locus YNL153C, strain GIM3, stronger effect = lower value 0.0497 | S. cerevisiae deletion strains, locus YNL183C, strain NPR1, stronger effect = lower value -0.00516 | S. cerevisiae deletion strains, locus YNL209W, strain ssb2, stronger effect = lower value 0.0633 | S. cerevisiae deletion strains, locus YNL233W, strain BNI4, stronger effect = lower value 0.0542 | S. cerevisiae deletion strains, locus YNL248C, strain rpa49, stronger effect = lower value 0.0786 | S. cerevisiae deletion strains, locus YNL250W, strain rad50, stronger effect = lower value 0.0799 | S. cerevisiae deletion strains, locus YNL271C, strain bni1, stronger effect = lower value 0.0793 | S. cerevisiae deletion strains, locus YNL298W, strain CLA4, stronger effect = lower value 0.0698 | S. cerevisiae deletion strains, locus YNL307C, strain MCK1, stronger effect = lower value 0.0676 | S. cerevisiae deletion strains, locus YNL322C, strain KRE1 (second series), stronger effect = lower value 0.067 | S. cerevisiae deletion strains, locus YNR049C, strain mso1, stronger effect = lower value 0.0571 | S. cerevisiae deletion strains, locus YNR052C, strain pop2, stronger effect = lower value 0.0609 | S. cerevisiae deletion strains, locus YOL006C, strain TOP1, stronger effect = lower value 0.104 | S. cerevisiae deletion strains, locus YOL012C, strain htz1 0.142 | S. cerevisiae deletion strains, locus YOL147C, strain pex11, stronger effect = lower value 0.0571 | S. cerevisiae deletion strains, locus YOR001W, strain rrp6, stronger effect = lower value 0.0678 | S. cerevisiae deletion strains, locus YOR061W, strain CKA2, stronger effect = lower value 0.0453 | S. cerevisiae deletion strains, locus YOR069W, strain VPS5, stronger effect = lower value 0.0468 | S. cerevisiae deletion strains, locus YOR070C, strain gyp1, stronger effect = lower value 0.0583 | S. cerevisiae deletion strains, locus YOR080W, strain dia2, stronger effect = lower value 0.0655 | S. cerevisiae deletion strains, locus YOR083W, strain WHI5, stronger effect = lower value 0.0646 | S. cerevisiae deletion strains, locus YOR106W, strain vam3, stronger effect = lower value 0.0717 | S. cerevisiae deletion strains, locus YOR136W, strain idh2, stronger effect = lower value 0.0693 | S. cerevisiae deletion strains, locus YOR144C, strain elg1, stronger effect = lower value 0.0562 | S. cerevisiae deletion strains, locus YOR184W, strain ser1, stronger effect = lower value 0.0649 | S. cerevisiae deletion strains, locus YOR231W, strain MKK1, stronger effect = lower value 0.119 | S. cerevisiae deletion strains, locus YOR265W, strain rbl2, stronger effect = lower value 0.0574 | S. cerevisiae deletion strains, locus YOR270C, strain vph1, stronger effect = lower value 0.104 | S. cerevisiae deletion strains, locus YOR290C, strain snf2, stronger effect = lower value 0.0649 | S. cerevisiae deletion strains, locus YOR316C, strain cot1, stronger effect = lower value 0.0595 | S. cerevisiae deletion strains, locus YPL051W, strain arl3, stronger effect = lower value 0.0626 | S. cerevisiae deletion strains, locus YPL078C, strain atp4, stronger effect = lower value 0.0787 | S. cerevisiae deletion strains, locus YPL106C, strain sse1, stronger effect = lower value 0.0958 | S. cerevisiae deletion strains, locus YPL240C, strain hsp82, stronger effect = lower value 0.0557 | S. cerevisiae deletion strains, locus YPL241C, strain CIN2, stronger effect = lower value 0.0472 | S. cerevisiae deletion strains, locus YPL256C, strain CLN2, stronger effect = lower value 0.127 | S. cerevisiae deletion strains, locus YPR119W, strain clb2, stronger effect = lower value 0.062 | S. cerevisiae deletion strains, locus YPR141C, strain kar3, stronger effect = lower value 0.0789 | S. cerevisiae deletion strains, locus YPR163C, strain tif3, stronger effect = lower value 0.0707 | S. cerevisiae deletion strains, locus YPR167C, strain met16, stronger effect = lower value 0.0615 | S. cerevisiae deletion strains, strain wtn01, stronger effect = lower value 0.0584 | S. cerevisiae strains, strain wild type, stronger effect = lower value 0.0556
